Inconclusive results are not listed. A number with no mark means an inactive call. The call rests on the fitted dose curve; in most records, active means well fitted curve in the direction sought with a large enough effect; inconclusive means small, poorly fitted or top-dose-only effect, or another doubt; inactive means no such curve, though single readings can be large or run the other way.
Assay: HepG2 viability counterscreen (readout 1: protease activity) against the NCATS DSHEA and TCM libraries (AID 1794841);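 further: cells exposed to compounds for about 24 h before the protease read; 0% is about no effect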
Details: qHTS concentration series; series mostly up to 15.1 µM; activity change, negative = inhibition: at the top concentration
In short: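 1,000 HepG2 cells/well, 4 h attach; compounds ~24 h, 37C/5% CO2. Readout 1: GF-AFC 25 uM final, 30 min, fluorescence 380/510 nm. Readout 2: CellTiter-Glo, 30 min RT, luminescence.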

Row | SMILES | activity change, negative = inhibition
1 | CC(C)=CCC[C@](C)(O[C@@H]1O[C@H](CO[C@@H]2O[C@H](CO)[C@@H](O)[C@H](O)[C@H]2O)[C@@H](O)[C@H](O)[C@H]1O)C1CC[C@]2(C)[C@@H]1[C@H](O)CC1[C@@]3(C)CC[C@H](O[C@@H]4O[C@H](CO)[C@@H](O)[C@H](O)[C@H]4O[C@@H]4O[C@H](CO)[C@@H](O)[C@H](O)[C@H]4O)C(C)(C)[C@@H]3CC[C@]12C (stereo partly specified) | 10.3% [at 5.68 µM]
2 | CC(C)=CCC[C@](C)(O)[C@H]1CC[C@]2(C)[C@@H]1[C@H](O)CC1[C@@]3(C)CC[C@H](O)C(C)(C)[C@@H]3[C@@H](O[C@@H]3O[C@H](CO)[C@@H](O)[C@H](O)[C@H]3O[C@@H]3O[C@H](CO)[C@@H](O)[C@H](O)[C@H]3O)C[C@]12C (stereo partly specified) | -3.01%
3 | C[C@@]12CC[C@@H]3[C@@](CC[C@H]4[C@@]3(C)CCC[C@@]4(C)C(=O)O)(CC1=O)C2 | 15.4% [at 27.3 µM]
4 | CC1CC[C@]2(C(=O)O)CC[C@]3(C(=O)O)C(=CCC4[C@@]5(C)CC[C@H](OC6OC(C)C(O)C(OC7OC(CO)C(O)C(O)C7O)C6O)C(C)(C)C5CC[C@]43C)C2C1C (stereo partly specified) | -17.8%
5 | OC[C@H]1O[C@@H](OC[C@H]2O[C@@H](OC/C=C/c3ccccc3)[C@H](O)[C@@H](O)[C@@H]2O)[C@@H](O)[C@@H]1O | 0.126%
6 | CC(C)=CCC(O)/C(C)=C/CO[C@@H]1O[C@H](CO)[C@@H](O)[C@H](O)[C@H]1O (stereo partly specified) | 19.7% [at 27.3 µM]
